From PubChem BioAssay
Calls of active or inactive are those of the source. Cut-off read from the data, not from the text of the source: active = inhibition above about 31%; inactive = the rest.

Experiment: 384-well plate pilot, post-Golgi transport modulator project, inhibition of yeast transport mutant growth (AID 636)
Conditions: absorbance 615 nm, about 18 h, stronger effect = higher value

inhibition, inactive:
Cn1c(=O)c2c(nc(N3CCCCC3)n2CCSc2nc3ccccc3o2)n(C)c1=O -0.67%, CCOC(=O)C1=C(C)N=c2s/c(=C\c3cccn3C)c(=O)n2C1c1cccc(OC)c1OC (stereo not given) -1.56%, C=CCn1c(SCC(=O)O)nnc1-c1cccc(Cl)c1 -5.19%, Cc1ccc(S(=O)(=O)N2CCC(C(=O)NCCN3CCCCCC3)CC2)cc1 0.13%, CCOC(=O)c1sc(N2C(=O)C(O)=C(C(=O)c3ccco3)C2c2ccccc2)nc1C (stereo not given) -4.93%, COc1cc(C)nc(NS(=O)(=O)c2ccc(C)cc2)n1 -3.82%, CCCCC(=O)Nc1nn(CCC)c2nc3ccccc3cc12 -1.97%, CCCCCOC(=O)CSc1nnc(-c2cc(OC)c(OC)c(OC)c2)o1 -5%, O=C(CN1CCN(C(=O)c2ccccc2)CC1)Nc1ncc(Br)cc1Br -2.4%, O=C(c1ccc2c(c1)OCCO2)C1CCN(C(=O)c2ccc(F)cc2)CC1 -6.35%, Cc1cc2c(c(=O)n1CCc1ccccc1)C(C(C)C)C(C#N)=C(N)O2 (stereo not given) -4.87%, Cc1cc(NC(=O)Cn2cnc3c(cnn3C(C)(C)C)c2=O)no1 0.66%, O=C(OCCCCN1C(=O)c2ccccc2C1=O)c1n[nH]c2ccccc12 -7.67%, CCOC(=O)CSc1nnc(-c2ccccc2OC)o1 -6.44%, O=C(Nn1cnnc1)c1cc2c(s1)CCCC2 -3.42%, Cc1cc2nc(C3CCN(CC4COc5ccccc5O4)CC3)[nH]c2cc1C (stereo not given) -3.03%, CCOc1ccc(S(=O)(=O)Nc2cccc(Cl)c2)cc1 -5.07%, O=C(OCc1nnc(-c2ccccc2)o1)c1ccc2ccccc2n1 3.15%, COc1ccc(-c2nnc3sc(-c4c(OC)cccc4OC)nn23)cc1 -5.13%, CC1=Nn2c(nnc2-c2cc(-c3ccccc3)n[nH]2)SC1 -3.47%, COc1cccc(C2C(C#N)=C(N)OC3=C2C(=O)CCC3)c1OC(=O)c1ccco1 (stereo not given) -4.53%, CCN(C1CCCCC1)S(=O)(=O)c1ccc(OC)c(C)c1 -7.92%, O=C(C1CC1)N1CCc2cc(S(=O)(=O)N(CCO)Cc3ccccc3)ccc21 -0.4%, COc1ccc(Cl)cc1S(=O)(=O)n1cnc2ccccc21 -4.59%, CCOC(=O)C(CC)Sc1nc2c(c(=O)[nH]c(=O)n2C)n1C/C=C(/C)Cl (stereo not given) -6.27%, Cc1cc2c(c(=O)o1)C(Cc1ccccc1)C(C#N)=C(N)O2 (stereo not given) 1.45%, Cc1nc2scc(-c3cccs3)c2c(=O)n1-n1cccc1 -1.79%, Cc1cc(-n2c(C)cc(C(=O)CSc3nc4ccccc4c(=O)n3Cc3ccco3)c2C)no1 -6.8%, N#Cc1c(NC(=O)c2ccc(Br)o2)n(-c2ccccc2)c2nc3ccccc3nc12 -5.73%, CCC1C(=O)n2nc(-c3ccccc3)cc2N=C1C (stereo not given) -0.39%, O=C(CN1C(=O)CSC1=O)N1CCc2ccccc2C1 -2.34%, C1CCc2nnc(-c3nnc4n3CCCCC4)n2CC1 -1.28%, O=C(CCCCCn1c(SCc2ccncc2)nc2ccccc2c1=O)NCc1ccco1 -1.18%, CCSc1nnc(NC(=O)c2nn(C(C)C)c(=O)c3ccccc23)s1 -5.39%, CN(C)c1ccc2c(c1)OC(N)=C(C#N)C2c1cccc(F)c1 (stereo not given) -3.24%, CN(C)c1ccc(NC(=O)c2cc3c(=O)n4ccccc4nc3n2C)cc1 -0.54%, CC(CN1CCN(C)CC1)OC(=O)c1ccc(Cl)cc1Cl (stereo not given) -4.53%, COc1ccccc1Nc1ncnc2c1cnn2-c1cccc(C)c1 -5.33%, NCCN1CCN(CCN)CC1 -3.87%, CCOc1ccc2nc(NC(=O)CSc3nnnn3C3CCCCC3)sc2c1 9.08%
